From PubChem
Shown are actives, neighbours in structure and some others; about 6.6% of the full set was active somewhere.
MCF10A rerep – inducers of DNA re-replication in MCF 10A breast cells; Potency, µM (highest dose often 46.1 µM), for the others: at the top dose activity, positive = re-replication, most hits filed as activators; hit rate 2.9% among 350,000; MCF 10A DNA re-replication, Hoechst nuclear intensity, 48 h; also: % of control where 0% means no effect; nearly all actives have a fitted effect of over 50% in size
TSG101-PTAP inh – blocks PTAP/TSG101 interaction to inhibit HIV-1 budding; Potency, µM (highest dose often 115 µM), for the others: at the top dose activity change, negative = inhibition, usual class: inhibitors; Fluorescence polarization, FITC-PTAP peptide / Tsg101 binding; Q99816; 340,000 tested, under 10 active; active = well fitted inhibition curve with a large enough effect in the main read-out, with a control signal flat, not every such curve was filed as active; inconclusive = small, poorly fitted or top-dose-only effect, or effect the other way, or a change in a side signal; inactive = no such curve, though single readings can be large or run the other way; also: % of control where 0% means no effect
Target sequence (Q99816 whole entry, looked up): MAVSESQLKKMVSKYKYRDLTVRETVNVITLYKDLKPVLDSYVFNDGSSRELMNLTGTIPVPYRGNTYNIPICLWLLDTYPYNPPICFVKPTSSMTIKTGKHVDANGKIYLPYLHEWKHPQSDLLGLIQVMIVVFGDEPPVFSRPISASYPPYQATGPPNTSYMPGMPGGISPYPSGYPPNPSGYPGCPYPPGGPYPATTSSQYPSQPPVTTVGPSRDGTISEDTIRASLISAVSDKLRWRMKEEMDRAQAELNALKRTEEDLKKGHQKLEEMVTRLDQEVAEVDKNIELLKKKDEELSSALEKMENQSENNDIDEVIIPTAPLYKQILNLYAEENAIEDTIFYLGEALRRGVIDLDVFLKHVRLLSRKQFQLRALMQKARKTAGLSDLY
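FP read-out: FITC-PTAP peptide, 50 nM final, binding Tsg101 binding domain, 10 uM final; 20 min, r.t.; 10 mM HEPES pH 7.5, 0.15 M NaCl, 0.01% Tween 20, 3 mM EDTA, 0.1 mM TCEP.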
RGS4 inh – inhibitors of human regulator of G protein signaling 4; Transcreener GDP fluorescence polarization, RGS4-accelerated GTP hydrolysis; Potency, µM (top dose mostly 114 µM), for the others: top-dose activity change, negative = inhibition, hits mostly inhibitors; hit rate 0.039% among 390,000; AID 504845; also: % is scaled to controls: 0 for no effect and ±100 for the full control effect; nearly all actives have a fitted effect of over 75% in size
Target sequence (P49798 whole entry, looked up): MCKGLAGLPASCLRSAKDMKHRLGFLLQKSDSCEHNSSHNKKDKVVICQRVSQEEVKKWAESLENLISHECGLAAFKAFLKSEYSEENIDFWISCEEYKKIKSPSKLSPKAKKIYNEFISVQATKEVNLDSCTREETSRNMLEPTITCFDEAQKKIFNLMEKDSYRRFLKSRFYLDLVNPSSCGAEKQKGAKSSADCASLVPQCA
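MLSMR compounds (23 nl, pin-transferred) preincubated 10 min at room temperature with a 500nM (2x) first reagent, then RGS4 at 900nM (2x) plus Transcreener GDP mix added; fluorescence polarization (620/688 nm) read before and after 90 min at 30 °C.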
KB-3-1 tox – KB-3-1 parental cell cytotoxicity | KB-3-1 viability, CellTiter-Glo ATP luminescence, 72 h | AID 1347075 | hit rate 1.4% among 400,000 | Potency, µM (doses to about 46.1 µM), usual class: cytotoxic; also: % is scaled to controls: 0 for no effect and ±100 for the full control effect; nearly all actives have a fitted effect of over 60% in size
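Cytotoxicity measured as CellTiter-Glo luminescence after 72 h at 37 C. Compound titrations were pinned onto drug-naive KB-3-1 parental adenocarcinoma cells grown in DMEM with 10% FBS, and normalized data fitted to concentration-response curves.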
KB-V1 MDR tox – kills drug-selected multidrug resistant KB-V1 cells | KB-V1 MDR cells viability, CellTiter-Glo, 72 h | Potency, µM (doses to about 46.1 µM), actives largely listed as cytotoxic | hit rate 3.4% among 400,000; also: % is scaled to controls: 0 for no effect and ±100 for the full control effect; nearly all actives have a fitted effect of over 60% in size
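Compound-treated KB-V1 multidrug-resistant cells, 72 h, 37 degrees C; viability by CellTiter-Glo. Fitted qHTS curves give the values.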
SW480 rerep – induces DNA re-replication in SW480 colon adenocarcinoma cells | Potency, µM (highest dose often 46.1 µM), inactives show at the top dose re-replication activation, most hits filed as activators | SW480 DNA re-replication, Hoechst DNA content imaging, 48 h | AID 624297 | hit rate 1.8% among 340,000; also: % of control where 0% means no effect; nearly all actives have a fitted effect of over 55% in size
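Readout is total intensity of Hoechst-stained nuclei, excited at 405 nm and collected at 500-530 nm. Compound treatment lasted 48 hr at 37 C in 5% CO2 before staining.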
The depositor's hits bear a star; i = inactive; ? = inconclusive; . = no result given; [ ] = remark or other dose. Unless noted, calls follow the shape of the dose curve; as a rule, active = well fitted curve in the direction sought with a large enough effect; inconclusive = small, poorly fitted or top-dose-only effect, or another doubt; inactive = no such curve, though single readings can be large; an effect the other way counts as inactive or inconclusive. Potency is read from the fitted curve at half-maximal effect.

SMILES	MCF10A rerep	TSG101-PTAP inh	RGS4 inh	KB-3-1 tox	KB-V1 MDR tox	SW480 rerep
CC(C)CNC(=O)c1ccccc1N(Cc1ccccc1)S(C)(=O)=O	1%	1%	-12%	i	i	12µM*
Cc1onc(-c2c(F)cccc2Cl)c1C(=O)Nc1cccc2nsnc12	?	-3%	20%	18µM*	18µM*	16µM*
COc1cccc([C@@H]2Oc3ccc(OC)cc3C(=O)[C@H]2O)c1	?	-2%	3%	?	i	?
CC(=O)C1CCC2C3CCC4=CC(=O)CCC4(C)C3(F)C(O)CC12C (configuration not stated)	17%	0%	-10%	?	5.2µM*	-9%
Cc1nn2c(N)c(C#N)cnc2c1-c1ccc(Cl)cc1	-2%	-1%	8%	i	i	0%
O=c1c2ccccc2sc2ccccc12	0%	1%	7%	?	?	-1%
COc1ccc(Cl)cc1C(=O)NCCS(=O)(=O)N1CCN(c2ccccc2OC)CC1	.	.	2%	.	.	.
O=C(C[n+]1ccccc1)Nc1ccccc1C(F)(F)F	3.3µM*	-1%	4%	i	i	-55%
CCOC(=O)C1=C(C)NC2=C(C(=O)CC(c3cccs3)C2)C1c1cccs1 (configuration not stated)	20µM*	-1%	-9%	5.8µM*	15µM*	?
CC(C)CN(CCCNC(=O)c1cc(-c2ccc(Br)s2)nc2ccccc12)CC(C)C	.	.	-3%	i	i	.
O=C(c1ccccc1-c1nc(-c2ccccc2)no1)N1CCOCC1	7%	-18%	-22%	i	12µM*	-14%
CNC(=S)N/N=C1\C(=O)c2cccc3cccc1c23	10µM*	-1%	-2%	?	?	?
CC(C)COC(=O)c1cccc2c1-c1ccccc1/C2=N\O	18µM*	-3%	-14%	i	i	1%
COc1ccccc1C1NC(=O)c2n[nH]c(-c3cccs3)c21 (configuration not stated)	.	.	-10%	i	i	.
Cc1ccc(CNC(=O)c2ccc3c(=O)c(O)c(-c4ccc(C)cc4)[nH]c3c2)cc1	?	0%	-7%	4.6µM*	?	?
CC(C)(C)c1nnc(NC(=O)c2ccc3c(c2)OCO3)s1	0%	-3%	?	i	i	-7%
CC(Oc1cc(Cl)ccc1Cl)C(=O)N/N=C\c1ccnn1C (configuration not stated)	13%	-3%	1%	i	18µM*	-7%
c1cnc(-c2nnc3n2CCCCC3)cn1	1.5µM*	-8%	-1%	i	i	?
CCN(CCCNC(=O)C1CCN(S(=O)(=O)CC)CC1)c1ccccc1	2.9µM*	-4%	6%	i	i	10%
COc1ccc2c(c1)c1c(c(=O)n(-c3ccccc3)c(=O)n1CC(=O)Nc1ccc(F)cc1)n2C	.	.	20%	i	i	.
Nc1cc2c3c(cccc3c1)C(=O)N(CCN1CCCC1)C2=O	?	-25%	15%	?	23µM*	15µM*
O=C(OCCN1C(=O)c2cccc3c(N4CCOCC4)ccc(c23)C1=O)c1ccc(Cl)cc1Cl	?	?	-5%	?	?	5.8µM*
Cc1ccc(CNc2nc(-c3ccco3)nn2C(=O)c2ccccc2[N+](=O)[O-])cc1	.	.	-23%	i	?	.
Cc1c(Cl)cccc1-n1nnc(-c2nc(-c3ccc4c(c3)OCO4)no2)c1C	.	.	27%	.	.	.
CCOC(=O)N1CCC2(CC1)OC(=O)C(C)=C2C(=O)NCc1cccc(F)c1	.	.	-12%	i	i	.
SMILES	MCF10A rerep	TSG101-PTAP inh	RGS4 inh	KB-3-1 tox	KB-V1 MDR tox	SW480 rerep
COc1ccc(CCNC(=O)Cn2ncc3c(C)n(Cc4ccccc4F)c(C)c3c2=O)cc1OC	.	.	?	i	i	.
Cc1ccc(C(=O)O)cc1-c1ccc(/C=C2\SC(=O)N(CC(=O)Nc3ccccc3)C2=O)o1	23µM*	3%	?	i	i	-26%
CN(NC(=O)c1ccc(Cl)cc1)c1nc(-c2ccccc2)nnc1C(F)(F)F	?	5%	14%[11.4 µM]	?	15µM*	-2%
COc1ccccc1Nc1c2ccccc2nc2ccccc12	?	0%	2%	?	15µM*	?
CC(=O)Nc1ccc2[nH]c(C)cc(=O)c2c1	-2%	1%	-38%	i	?	-4%
Cc1nc2c(c3c1[nH]c1ccccc13)C(O)CC(C)(C)C2 (configuration not stated)	18µM*	-1%	-12%	?	16µM*	?
O=C(Nc1ccc(C#Cc2ccccc2)cc1)C1CC1	20%	-3%	-15%	i	15µM*	18%
CCOCCc1nnc(NC(=O)C(=O)c2cc(C)n(-c3ccc(C)c(C)c3)c2C)s1	.	.	-3%	i	i	.
COc1ccccc1NC(=O)CSc1c2c(nc3ccccc13)CCC2	2%	-2%	-20%	i	?	-6%
O=C(NC1CC1)c1nc2c(nnn2Cc2ccccc2Cl)c(=O)[nH]1	?	-6%	17%	i	i	17%
CC(=O)Nc1nc(-c2ccccc2)nc(C)c1C(C)=O	19%	-3%	-4%	i	i	0%
COCCN(CC(=O)NC1CCCCC1)C(=O)/C=C/C(=O)c1ccc(OC)cc1O	6.5µM*	-2%	?	18µM*	?	?
CSc1oc(-c2cccs2)nc1S(=O)(=O)c1ccccc1	-1%	-2%	14%[11.4 µM]	i	i	0%
CN1C(c2ccc(F)cc2)=CS/C1=C(\C#N)c1nnc2n1-c1ccccc1SC2	12µM*	-1%	-15%	i	i	-4%
